Experimental data from PubChem BioAssay AID1159580 (chemical genetic matrix, 2015).
Among all 5,500 compounds or so, about 2,000 (36%) were called active. Inconclusive results (about 18%) are left out. Rule as the data show it: active = normalized growth mostly below about 0.91 (no sharp cut-off); inconclusive = no clear call, values can overlap the other calls; inactive = mostly above about 0.92. The list shows a part of the results.

Experiment: chemical genetic growth profiling, strain panel (AID 1159580);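 also: tested at 20 µM; growth read once vehicle control cultures reached saturation at 30 °C; 1 = growth at the plate median or of vehicle wells; lower values mean less growth of the strain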
Settings: growth OD

Measured: normalized growth

O=c1cc(-c2ccccc2)oc2cc(O)c(O)c(O)c12
active: S. cerevisiae deletion strains, locus YKL068W, active compounds read low 0.855 | S. cerevisiae deletion strains, locus YKL085W, strain MDH1 (second series), active compounds read low 0.84 | S. cerevisiae deletion strains, locus YKL085W, strain MDH1, active compounds read low 0.84 | S. cerevisiae deletion strains, locus YKL160W, strain elf1, active compounds read low 0.701 | S. cerevisiae deletion strains, locus YKL190W, strain CNB1, active compounds read low 0.429 | S. cerevisiae deletion strains, locus YKR001C, strain vps1, active compounds read low 0.376 | S. cerevisiae deletion strains, locus YKR026C, strain gcn3, active compounds read low 0.572 | S. cerevisiae deletion strains, locus YKR091W, strain srl3, active compounds read low 0.763 | S. cerevisiae deletion strains, locus YLL001W, strain dnm1, active compounds read low 0.482 | S. cerevisiae deletion strains, locus YLL026W, active compounds read low 0.57 | S. cerevisiae deletion strains, locus YLL041C, strain sdh2, active compounds read low 0.649 | S. cerevisiae deletion strains, locus YLR027C, strain aat2, active compounds read low 0.575 | S. cerevisiae deletion strains, locus YLR039C, strain RIC1, active compounds read low 0.154 | S. cerevisiae deletion strains, locus YLR058C, strain SHM2, active compounds read low 0.0829 | S. cerevisiae deletion strains, locus YLR102C, strain apc9, active compounds read low 0.857 | S. cerevisiae deletion strains, locus YLR113W, strain HOG1, active compounds read low 0.575 | S. cerevisiae deletion strains, locus YLR221C, strain rsa3, active compounds read low 0.521 | S. cerevisiae deletion strains, locus YLR258W, strain gsy2, active compounds read low 0.576 | S. cerevisiae deletion strains, locus YLR262C, strain YPT6 (second series), active compounds read low 0.303 | S. cerevisiae deletion strains, locus YLR262C, strain YPT6, active compounds read low 0.375 | S. cerevisiae deletion strains, locus YLR268W, strain sec22, active compounds read low 0.176 | S. cerevisiae deletion strains, locus YLR320W, strain mms22, active compounds read low 0.418 | S. cerevisiae deletion strains, locus YLR330W, strain CHS5, active compounds read low 0.543 | S. cerevisiae deletion strains, locus YLR342W, strain FKS1 (second series), active compounds read low 0.345 | S. cerevisiae deletion strains, locus YLR342W, strain FKS1, active compounds read low 0.364 | S. cerevisiae deletion strains, locus YLR357W, strain rsc2, active compounds read low 0.474 | S. cerevisiae deletion strains, locus YLR370C, strain arc18, active compounds read low 0.427 | S. cerevisiae deletion strains, locus YLR371W, strain rom2, active compounds read low 0.588 | S. cerevisiae deletion strains, locus YLR384C, strain iki3, active compounds read low 0.327 | S. cerevisiae deletion strains, locus YLR418C, strain cdc73, active compounds read low 0.303 | S. cerevisiae deletion strains, locus YML016C, strain PPZ1, active compounds read low 0.399 | S. cerevisiae deletion strains, locus YML032C, strain rad52, active compounds read low 0.165 | S. cerevisiae deletion strains, locus YML120C, strain ndi1, active compounds read low 0.14 | S. cerevisiae deletion strains, locus YML124C, strain tub3, active compounds read low 0.424 | S. cerevisiae deletion strains, locus YMR058W, strain fet3, active compounds read low 0.223 | S. cerevisiae deletion strains, locus YMR078C, strain ctf18, active compounds read low 0.547 | S. cerevisiae deletion strains, locus YMR125W, strain sto1, active compounds read low 0.802 | S. cerevisiae deletion strains, locus YMR129W, active compounds read low 0.568 | S. cerevisiae deletion strains, locus YMR205C, strain PFK2, active compounds read low 0.294 | S. cerevisiae deletion strains, locus YMR223W, strain ubp8, active compounds read low 0.464 | S. cerevisiae deletion strains, locus YMR231W, strain pep5, active compounds read low 0.398 | S. cerevisiae deletion strains, locus YMR263W, strain SAP30, active compounds read low 0.207 | S. cerevisiae deletion strains, locus YMR307W, strain GAS1, active compounds read low 0.456 | S. cerevisiae deletion strains, locus YNL067W, strain RPL9B, active compounds read low 0.401 | S. cerevisiae deletion strains, locus YNL071W, strain lat1, active compounds read low 0.675 | S. cerevisiae deletion strains, locus YNL128W, strain TEP1, active compounds read low 0.387 | S. cerevisiae deletion strains, locus YNL153C, strain GIM3, active compounds read low 0.215 | S. cerevisiae deletion strains, locus YNL183C, strain NPR1, active compounds read low 0.634 | S. cerevisiae deletion strains, locus YNL209W, strain ssb2, active compounds read low 0.185 | S. cerevisiae deletion strains, locus YNL233W, strain BNI4, active compounds read low 0.502 | S. cerevisiae deletion strains, locus YNL248C, strain rpa49, active compounds read low 0.633 | S. cerevisiae deletion strains, locus YNL250W, strain rad50, active compounds read low 0.76 | S. cerevisiae deletion strains, locus YNL271C, strain bni1, active compounds read low 0.774 | S. cerevisiae deletion strains, locus YNL298W, strain CLA4, active compounds read low 0.756 | S. cerevisiae deletion strains, locus YNL307C, strain MCK1, active compounds read low 0.517 | S. cerevisiae deletion strains, locus YNL322C, strain KRE1 (second series), active compounds read low 0.187 | S. cerevisiae deletion strains, locus YNL322C, strain KRE1, active compounds read low 0.241 | S. cerevisiae deletion strains, locus YNR049C, strain mso1, active compounds read low 0.714 | S. cerevisiae deletion strains, locus YNR052C, strain pop2, active compounds read low 0.122 | S. cerevisiae deletion strains, locus YOL006C, strain TOP1, active compounds read low 0.136 | S. cerevisiae deletion strains, locus YOL147C, strain pex11, active compounds read low 0.187 | S. cerevisiae deletion strains, locus YOR001W, strain rrp6, active compounds read low 0.325 | S. cerevisiae deletion strains, locus YOR061W, strain CKA2, active compounds read low 0.545 | S. cerevisiae deletion strains, locus YOR069W, strain VPS5, active compounds read low 0.617 | S. cerevisiae deletion strains, locus YOR070C, strain gyp1, active compounds read low 0.782 | S. cerevisiae deletion strains, locus YOR080W, strain dia2, active compounds read low 0.105 | S. cerevisiae deletion strains, locus YOR083W, strain WHI5, active compounds read low 0.618 | S. cerevisiae deletion strains, locus YOR106W, strain vam3, active compounds read low 0.221 | S. cerevisiae deletion strains, locus YOR136W, strain idh2, active compounds read low 0.557 | S. cerevisiae deletion strains, locus YOR144C, strain elg1, active compounds read low 0.202 | S. cerevisiae deletion strains, locus YOR184W, strain ser1, active compounds read low 0.314 | S. cerevisiae deletion strains, locus YOR231W, strain MKK1, active compounds read low 0.68 | S. cerevisiae deletion strains, locus YOR265W, strain rbl2, active compounds read low 0.507 | S. cerevisiae deletion strains, locus YOR270C, strain vph1, active compounds read low 0.169 | S. cerevisiae deletion strains, locus YOR290C, strain snf2, active compounds read low 0.0825 | S. cerevisiae deletion strains, locus YOR316C, strain cot1, active compounds read low 0.738 | S. cerevisiae deletion strains, locus YPL051W, strain arl3, active compounds read low 0.328 | S. cerevisiae deletion strains, locus YPL055C, strain LGE1, active compounds read low 0.443 | S. cerevisiae deletion strains, locus YPL078C, strain atp4, active compounds read low 0.144 | S. cerevisiae deletion strains, locus YPL106C, strain sse1, active compounds read low 0.582 | S. cerevisiae deletion strains, locus YPL240C, strain hsp82, active compounds read low 0.671 | S. cerevisiae deletion strains, locus YPL241C, strain CIN2, active compounds read low 0.57 | S. cerevisiae deletion strains, locus YPL256C, strain CLN2, active compounds read low 0.693 | S. cerevisiae deletion strains, locus YPR119W, strain clb2, active compounds read low 0.802 | S. cerevisiae deletion strains, locus YPR141C, strain kar3, active compounds read low 0.849 | S. cerevisiae deletion strains, locus YPR163C, strain tif3, active compounds read low 0.659 | S. cerevisiae deletion strains, locus YPR167C, strain met16, active compounds read low 0.564 | S. cerevisiae deletion strains, strain wtn01, active compounds read low 0.349 | S. cerevisiae strains, strain wild type, active compounds read low 0.268
inactive: S. cerevisiae deletion strains, locus YKL009W, strain mrt4, active compounds read low 0.97 | S. cerevisiae deletion strains, locus YOL012C, strain htz1 0.269
